# From PMC12820563, “FoxP3 forms a head-to-head dimer in vivo and stabilizes its multimerization on adjacent microsatellites”
# Whole data set: some 16,000 sequences, median “rpm ratio (pull-down/input)” near 0.94, cut for the highest 2% near 1.7. Shown is part of a subset that was picked to be rich in the highest values.
# Molecular target: T1, MBP-FoxP1dN (Mus musculus, UniProt P58462 326-579)
# T1 sequence: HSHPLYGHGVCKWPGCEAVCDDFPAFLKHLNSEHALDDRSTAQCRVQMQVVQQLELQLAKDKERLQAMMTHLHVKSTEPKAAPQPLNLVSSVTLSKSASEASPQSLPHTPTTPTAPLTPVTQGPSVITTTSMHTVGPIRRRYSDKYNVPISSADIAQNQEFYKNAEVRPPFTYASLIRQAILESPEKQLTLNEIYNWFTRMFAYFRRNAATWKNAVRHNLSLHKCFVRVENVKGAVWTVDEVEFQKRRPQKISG
# Experiment: PD-seq (MBP pull-down with sequencing); 20 mM Tris-HCl pH 7.5, 100 mM NaCl, 1.5 mM MgCl2, 0.4 uM protein, 0.1 uM dsDNA library, 30 min, room temperature, amylose pull-down; high values mean tight binding
# Settings: protein: recombinant; tags: His6-MBP; chain copies: 2; dsDNA, one strand shown
# Summary of the method: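 Mouse FoxP3 or FoxP1 fragment lacking the N-terminus, His6-MBP-tagged and expressed in E. coli, was incubated at 0.4 µM with 0.1 µM Klenow-filled degenerate double-stranded DNA library for 30 min at room temperature in Tris pH 7.5 buffer with NaCl and MgCl2. Complexes captured on amylose resin were washed three times and their DNA sequenced on Illumina. Binding is reads-per-million enrichment of pull-down over input, replicates pooled.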
row,Sequence,binding signal
1,GATGATTGTTCTCCCAGCTGATGAATTTGCCTCCTCGAGTAAACAAATTTTCCTAATCTTTCTGTTCAAGCGCCATCTAC,0.95 RPM ratio (pull-down/input)
2,GATGATTGTTCTCCCAGCTGATGAATTTCATAAATCGAGTAAACAAATTTTCCTAATCTTTCTGTTCAAGCGCCATCTAC,1.05 RPM ratio (pull-down/input)
3,GATGATTGTTCTCCCAGCTGATGAATTTTCCCTCTCGAGTAAACAAATTTTCCTAATCTTTCTGTTCAAGCGCCATCTAC,0.877 RPM ratio (pull-down/input)
4,GATGATTGTTCTCCCAGCTGATGAATTCTCTGTATCGAGTAAACAAATTTTCCTAATCTTTCTGTTCAAGCGCCATCTAC,0.938 RPM ratio (pull-down/input)
5,GATGATTGTTCTCCCAGCTGATGAATTTGATAGCTCGAGTAAACAAATTTTCCTAATCTTTCTGTTCAAGCGCCATCTAC,0.868 RPM ratio (pull-down/input)
6,GATGATTGTTCTCCCAGCTGATGAATTCTGACTTTCGAGTAAACAAATTTTCCTAATCTTTCTGTTCAAGCGCCATCTAC,0.897 RPM ratio (pull-down/input)
7,GATGATTGTTCTCCCAGCTGATGAATTCCCTACCTCGAGTAAACAAATTTTCCTAATCTTTCTGTTCAAGCGCCATCTAC,0.836 RPM ratio (pull-down/input)
8,GATGATTGTTCTCCCAGCTGATGAATTCTATACGTCGAGTAAACAAATTTTCCTAATCTTTCTGTTCAAGCGCCATCTAC,0.962 RPM ratio (pull-down/input)
9,GATGATTGTTCTCCCAGCTGATGAATTCTTTATTTCGAGTAAACAAATTTTCCTAATCTTTCTGTTCAAGCGCCATCTAC,1.03 RPM ratio (pull-down/input)
10,GATGATTGTTCTCCCAGCTGATGAATTGACAGTTTCGAGTAAACAAATTTTCCTAATCTTTCTGTTCAAGCGCCATCTAC,1.26 RPM ratio (pull-down/input)
11,GATGATTGTTCTCCCAGCTGATGAATTGCAGCTATCGAGTAAACAAATTTTCCTAATCTTTCTGTTCAAGCGCCATCTAC,1.15 RPM ratio (pull-down/input)
12,GATGATTGTTCTCCCAGCTGATGAATTCGATTCTTCGAGTAAACAAATTTTCCTAATCTTTCTGTTCAAGCGCCATCTAC,0.855 RPM ratio (pull-down/input)
13,GATGATTGTTCTCCCAGCTGATGAATTCCTAACATCGAGTAAACAAATTTTCCTAATCTTTCTGTTCAAGCGCCATCTAC,1.04 RPM ratio (pull-down/input)
14,GATGATTGTTCTCCCAGCTGATGAATTGGCTTAGTCGAGTAAACAAATTTTCCTAATCTTTCTGTTCAAGCGCCATCTAC,0.844 RPM ratio (pull-down/input)
15,GATGATTGTTCTCCCAGCTGATGAATTATTGCTATCGAGTAAACAAATTTTCCTAATCTTTCTGTTCAAGCGCCATCTAC,1.3 RPM ratio (pull-down/input)
16,GATGATTGTTCTCCCAGCTGATGAATTACTGATTTCGAGTAAACAAATTTTCCTAATCTTTCTGTTCAAGCGCCATCTAC,1.24 RPM ratio (pull-down/input)

row,Sequence,binding signal
1,GATGATTGTTCTCCCAGCTGATGAATTTTGTTGCTCGAGTAAACAAATTTTCCTAATCTTTCTGTTCAAGCGCCATCTAC,1.79 RPM ratio (pull-down/input)
2,GATGATTGTTCTCCCAGCTGATGAATTACACGCGTCGAGTAAACAAATTTTCCTAATCTTTCTGTTCAAGCGCCATCTAC,1.18 RPM ratio (pull-down/input)
3,GATGATTGTTCTCCCAGCTGATGAATTTATTTGATCGAGTAAACAAATTTTCCTAATCTTTCTGTTCAAGCGCCATCTAC,1.2 RPM ratio (pull-down/input)
4,GATGATTGTTCTCCCAGCTGATGAATTGCGCTAGTCGAGTAAACAAATTTTCCTAATCTTTCTGTTCAAGCGCCATCTAC,1.06 RPM ratio (pull-down/input)
5,GATGATTGTTCTCCCAGCTGATGAATTATTTATCTCGAGTAAACAAATTTTCCTAATCTTTCTGTTCAAGCGCCATCTAC,1.76 RPM ratio (pull-down/input)
6,GATGATTGTTCTCCCAGCTGATGAATTTTTGATATCGAGTAAACAAATTTTCCTAATCTTTCTGTTCAAGCGCCATCTAC,1.17 RPM ratio (pull-down/input)
7,GATGATTGTTCTCCCAGCTGATGAATTCGTCCCCTCGAGTAAACAAATTTTCCTAATCTTTCTGTTCAAGCGCCATCTAC,0.772 RPM ratio (pull-down/input)
8,GATGATTGTTCTCCCAGCTGATGAATTATGACAATCGAGTAAACAAATTTTCCTAATCTTTCTGTTCAAGCGCCATCTAC,1.38 RPM ratio (pull-down/input)
9,GATGATTGTTCTCCCAGCTGATGAATTCAACACATCGAGTAAACAAATTTTCCTAATCTTTCTGTTCAAGCGCCATCTAC,1.3 RPM ratio (pull-down/input)
10,GATGATTGTTCTCCCAGCTGATGAATTACGTAAGTCGAGTAAACAAATTTTCCTAATCTTTCTGTTCAAGCGCCATCTAC,1.14 RPM ratio (pull-down/input)
11,GATGATTGTTCTCCCAGCTGATGAATTATTGCCATCGAGTAAACAAATTTTCCTAATCTTTCTGTTCAAGCGCCATCTAC,1.24 RPM ratio (pull-down/input)
12,GATGATTGTTCTCCCAGCTGATGAATTGTAAACATCGAGTAAACAAATTTTCCTAATCTTTCTGTTCAAGCGCCATCTAC,2.78 RPM ratio (pull-down/input)
13,GATGATTGTTCTCCCAGCTGATGAATTTGTATTATCGAGTAAACAAATTTTCCTAATCTTTCTGTTCAAGCGCCATCTAC,2.13 RPM ratio (pull-down/input)
14,GATGATTGTTCTCCCAGCTGATGAATTTATTTTGTCGAGTAAACAAATTTTCCTAATCTTTCTGTTCAAGCGCCATCTAC,1.62 RPM ratio (pull-down/input)
15,GATGATTGTTCTCCCAGCTGATGAATTGAATAAGTCGAGTAAACAAATTTTCCTAATCTTTCTGTTCAAGCGCCATCTAC,0.918 RPM ratio (pull-down/input)
